PubChem BioAssay (EPA / NIEHS)
Several values for one entry are separate records, joined by “and”; a condition that tells them apart may be missing. Equal entries are not always repeated. Records with an inconclusive call do not appear. Activity calls are given as the source filed them. The calls were made as follows, unless noted: active = hit-call score of the fitted dose curve at least 0.9, where 1 is the maximum; inactive = score below 0.9.

What was measured:
[1] = ACEA_ER_80hr: ACEA Biosciences xCELLigence Real-Time Cell Analysis on Estrogen Receptor Agonism for Proliferation (AID 2282667; active = hit-call score of the fitted dose curve at least 0.9, where 1 is the maximum); conditions: T47D proliferation, impedance (xCELLigence), 80 h
How it was run: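 T-47D cells monitored by electrical impedance (xCELLigence) with compound present throughout; 80 h timepoint, positive-direction fitting versus DMSO. Eight-point 1:4 dilutions from 100 uM final, duplicate plates.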

[2] = APR_HepG2_CellCycleArrest_24hr: Apredica 24-hour HepG2 Assay for Cell Cycle Arrest (AID 2282905); conditions: imaging, actives raise or lower the signal;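 also: cell cycle arrest scored as ratio of 2N to 4N nuclear DNA content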
How it was run: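 HepG2, 24 hr dosing, 10-pt 0.39–200 uM in duplicate, 0.5% DMSO. Fixed 3.7% formaldehyde, permeabilized 0.5% Triton X-100, Hoechst 33342 2 ug/mL. Imaged 20x; nuclear DNA content quantified; bidirectional fit vs DMSO.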

[3] = APR_HepG2_NuclearSize_24hr: Apredica 24-hour HepG2 Assay for Nuclear Size (AID 2282907); conditions: high-content imaging, actives raise or lower the signal
How it was run: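 HepG2, 24 hr dosing, 10-pt 0.39–200 uM, duplicates, 0.5% DMSO final; 3.7% formaldehyde fix, 0.5% Triton X-100; Hoechst 33342 nuclear stain; ArrayScan HCS, Cell Cycle analysis → nuclear size; bidirectional fit vs DMSO.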

[4] = APR_HepG2_CellLoss_24hr: Apredica 24-hour HepG2 Assay for Cell Loss (AID 2282908); conditions: high-content imaging;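 as to AC50: fit in both directions so a hit may be cell loss or gain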
How it was run: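 10-pt dose, 0.39–200 uM, n=2/plate; DMSO 0.5% v/v final as negative control. Fix 3.7% formaldehyde 30 min RT, permeabilize 0.5% Triton X-100, stain Hoechst 33342 2 ug/mL, image 20x. Nuclear count, bidirectional fit vs DMSO.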

[5] = APR_HepG2_MicrotubuleCSK_24hr: Apredica 24-hour HepG2 Assay for Microtubule CSK Stabilty (AID 2282909); conditions: HepG2 microtubule cytoskeleton imaging, actives raise or lower the signal
How it was run: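 Human liver HepG2, 24 h dosing, 0.39–200 uM ×10 conc, dup, 0.5% DMSO. 3.7% formaldehyde fix, 0.5% Triton perm, anti-alpha-tubulin (1:200)/Cy5 secondary + Hoechst. HCS imaging, 6 fields/well; gain/loss fit vs DMSO.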

[6] = APR_HepG2_MitoticArrest_24hr: Apredica 24-hour HepG2 Assay for Mitotic Arrest (AID 2282910); conditions: high-content imaging, actives raise or lower the signal
How it was run: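 HepG2 cells, 24 h exposure at 0.39-200 uM (10 concentrations, duplicate, 0.5% DMSO). Fixed, stained for phospho-histone H3 with Hoechst; imaged by high-content microscopy, bidirectional fit versus DMSO.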

[7] = APR_HepG2_MitoMembPot_24hr: Apredica 24-hour HepG2 Assay for Mitochondrial Membrane Potential (AID 2282911); conditions: imaging, actives raise or lower the signal
How it was run: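 HepG2 cells exposed 24 h to 0.39–200 uM compounds in duplicate, 0.5% v/v DMSO final. MitoTracker Red CMXRos 250 nM loaded 30 min before formaldehyde fixation; high-content imaging at 20x, bidirectional fit versus DMSO.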

[8] = APR_HepG2_MitoMass_24hr: Apredica 24-hour HepG2 Assay for Mitochondrial Mass (AID 2282912); conditions: high-content imaging, actives raise or lower the signal
How it was run: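 Mitochondrial mass is read as MitoTracker Red fluorescence intensity from automated imaging, with bidirectional curve fitting relative to DMSO. HepG2 cells received compound (0.39–200 uM, 0.5% DMSO final) for 24 hr and were dye-loaded (250 nM, 30 min) before formaldehyde fixation.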

[9] = APR_HepG2_p53Act_24hr: Apredica 24-hour HepG2 Assay for p53 Activation (AID 2282913); conditions: high-content imaging, actives raise or lower the signal;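 also: p53 protein immunofluorescence averaged per cell in HepG2 with Hoechst nuclei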
How it was run: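 HepG2 cells exposed 24 h to compounds at 0.39–200 uM in duplicate, 0.5% v/v DMSO final; fixed, permeabilized, stained with anti-p53 antibody and Hoechst 33342; fluorescence imaging; bidirectional curve fit versus DMSO.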

[10] = APR_HepG2_CellCycleArrest_72hr: Apredica 72-hour HepG2 Assay for Cell Cycle Arrest (AID 2282914); conditions: high-content imaging, actives raise or lower the signal
How it was run: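 HepG2 cells exposed 72 h in duplicate to 0.39–200 uM compound, 0.5% DMSO final. Formaldehyde-fixed, Hoechst 33342-stained nuclei imaged at 20x, six fields per well; DNA content per valid cell quantified by cell-cycle image analysis, bidirectional fit versus DMSO.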

[11] = APR_HepG2_CellLoss_72hr: Apredica 72-hour HepG2 Assay for Cell Loss (AID 2282915); conditions: high-content imaging
How it was run: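 HepG2 cells exposed 72 h to compound at 0.39–200 uM (10 concentrations, duplicate) in 0.5% DMSO. Fixed with 3.7% formaldehyde and Hoechst 33342-stained. Imaged at 20x; nuclear count gives cell number, fitted bidirectionally versus DMSO.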

[12] = APR_HepG2_P-H2AX_72hr: Apredica 72-hour HepG2 Assay for H2AX Phosphorylation (AID 2282916); conditions: imaging, actives raise or lower the signal;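 also: phospho-histone H2A.x immunostain intensity per cell marking DNA damage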
How it was run: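 HepG2; cpd 0.39–200 uM ×10 conc, duplicates; 0.5% DMSO; 72 hr. Fix 3.7% formaldehyde 30 min RT, 0.5% Triton X-100 10 min. Anti-phospho-H2A.x 1:200 + Hoechst 2 ug/mL, 60 min RT; ArrayScan imaging.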

[13] = APR_HepG2_MitoMembPot_72hr: Apredica 72-hour HepG2 Assay for Mitochondrial Membrane Potential (AID 2282917); conditions: imaging, actives raise or lower the signal
How it was run: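 HepG2 cells dosed 72 hr with compound at 0.39–200 uM in duplicate, 0.5% v/v DMSO final. Mitochondria stained with 250 nM MitoTracker Red CMXRos for 30 min before formaldehyde fixation, imaged by high-content fluorescence; bidirectional fit versus DMSO.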

[14] = APR_HepG2_MitoticArrest_72hr: Apredica 72-hour HepG2 Assay for Mitotic Arrest (AID 2282918); conditions: high-content imaging, actives raise or lower the signal
How it was run: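 HepG2 cells treated 72 h at 0.39–200 uM, 0.5% DMSO final; formaldehyde-fixed, stained with Hoechst 33342 and phospho-histone H3 antibody, imaged by high-content fluorescence; bidirectional fit versus DMSO.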

[15] = APR_HepG2_MicrotubuleCSK_72hr: Apredica 72-hour HepG2 Assay for Microtubule CSK Stabilty (AID 2282919); conditions: HepG2 microtubule cytoskeleton, high-content imaging, actives raise or lower the signal
How it was run: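 HepG2 cells were exposed 72 hr to compound at 0.39–200 uM in duplicate (0.5% DMSO final), then fixed and permeabilized. Alpha-tubulin immunofluorescence was imaged by high-content microscopy, with bidirectional fitting against DMSO and taxol as positive control.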

[16] = APR_HepG2_P-H2AX_24hr: Apredica 24-hour HepG2 Assay for H2AX Phosphorylation (AID 2282920); conditions: high-content imaging, actives raise or lower the signal
How it was run: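 HepG2 cells dosed 24 h at 0.39–200 uM (10 points, duplicate, 0.5% DMSO final). Formaldehyde-fixed and permeabilized, then immunostained for phospho-H2A.x with Hoechst. Fluorescence quantified by high-content imaging, fitted bidirectionally versus DMSO.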

[17] = APR_HepG2_StressKinase_72hr: Apredica 72-hour HepG2 Assay for Stress Kinase (AID 2282921); conditions: HepG2 stress kinase (phospho-c-Jun) imaging, actives raise or lower the signal
How it was run: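 Dose 0.39–200 uM (10 pts, duplicate), 0.5% DMSO; 72 h; fix 3.7% formaldehyde 30 min RT; Triton permeabilize; anti-phospho-c-Jun/Cy3 + Hoechst 60 min RT; image 20x; fit gain/loss vs DMSO.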

[18] = APR_HepG2_StressKinase_24hr: Apredica 24-hour HepG2 Assay for Stress Kinase (AID 2282922); conditions: HepG2 stress kinase (phospho-c-Jun) imaging, actives raise or lower the signal
How it was run: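 HepG2 cells exposed 24 h to 0.39–200 uM compound in duplicate (0.5% v/v DMSO final). Cells fixed in 3.7% formaldehyde, permeabilized and immunostained for phospho-c-Jun; read by high-content fluorescence imaging, fitted bidirectionally against DMSO.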

[19] = APR_HepG2_p53Act_72hr: Apredica 72-hour HepG2 Assay for p53 Activation (AID 2282923); conditions: high-content imaging, actives raise or lower the signal;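 also: average cellular p53 protein immunofluorescence intensity in HepG2 cells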
How it was run: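 10-pt conc. 0.39–200 uM, duplicate, 0.5% DMSO; 72 hr exposure; 3.7% formaldehyde fix, 0.5% Triton perm; sheep anti-p53/Cy5 + Hoechst; ArrayScan 20x, 6 images/well; gain/loss fit vs DMSO.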

[20] = APR_HepG2_MitoMass_72hr: Apredica 72-hour HepG2 Assay for Mitochondrial Mass (AID 2282924); conditions: high-content imaging, actives raise or lower the signal;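 also: MitoTracker Red CMXRos stain intensity per cell imaged as mitochondrial mass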
How it was run: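 HepG2 cells dosed 72 hr at 0.39–200 uM (0.5% DMSO), in duplicate. MitoTracker Red CMXRos 250 nM loaded 30 min before formaldehyde fixation; high-content fluorescence imaging, bidirectional fit versus DMSO.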

Measured: AC50

O=c1c(-c2ccc(O)cc2)coc2cc(O)ccc12
active: [1] 330 nM and 318 nM and 427 nM
inactive: all other assays above

NC(=O)N1C(=O)C(C(=O)c2cc(Cl)cs2)c2cc(F)c(Cl)cc21 (stereo not given)
active: [4] 98.8 µM | [5] 75.3 µM | [6] 84.7 µM | [8] 107 µM | [9] 105 µM | [10] 96.9 µM | [11] 62.7 µM | [12] 64.7 µM | [14] 47.7 µM | [15] 39.2 µM | [16] 99.8 µM | [17] 67.4 µM | [19] 59 µM | [20] 54.4 µM
inactive: [1] | [2] | [3] | [7] | [13] | [18]

CCCCCCCCC(=O)O
inactive: all assays above

CCCCCCCCCCCCCCCS(=O)(=O)Oc1ccccc1
inactive: all assays above

OC1CCC(C2CCCCC2)CC1 (stereo not given)
inactive: all assays above
